Data from PubChem BioAssay.
Active and inactive are the calls of the source.

What was measured:
[1] = tested on: Plasmodium falciparum Sir2 (PF13_0152, Sir2A); experiment: pfSir2 binders on small-molecule microarrays, primary screen, biochemical, small-molecule microarray, 635 nm fluorescence (AID 1098); conditions: small-molecule microarray binding, fluorescence 635 nm; higher = more signal;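 note: score merges spot fluorescence intensity with its signal-to-noise ratio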
[2] = small-molecule microarray binders of probe aDKK1, primary screen, biochemical, biotinylated probe, 635/667 nm fluorescence (AID 1099); conditions: higher = more signal;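 note: score merges 667nm spot fluorescence with signal to noise across triplicate slides; reference of the scale not given here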
[3] = small-molecule microarray binders of probe aCHRDL2, primary screen, biochemical, biotinylated probe, 635/667 nm fluorescence (AID 1100); conditions: higher = more signal
[4] = splicing luciferase reporter signal modulators, primary screen, spliceosome inhibition project, cell-based, HEK293, splice +/- reporter (AID 1101); conditions: luminescence, 24 h, higher = more signal, called active from +8 up or from −8 down;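 note: HEK293 cells carrying a splicing-competent luciferase reporter gene; test concentration not given here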
[5] = molecular target: Fibroblast growth factor 10 (Homo sapiens) (UniProt O15520); experiment: FGF10 binders on small-molecule microarrays, primary screen, biochemical, small-molecule microarray, 635 nm fluorescence (AID 1102); conditions: FGF10 binding, fluorescence 635 nm, higher = more signal
Sequence of Fibroblast growth factor 10 (Homo sapiens) (O15520 whole entry, looked up): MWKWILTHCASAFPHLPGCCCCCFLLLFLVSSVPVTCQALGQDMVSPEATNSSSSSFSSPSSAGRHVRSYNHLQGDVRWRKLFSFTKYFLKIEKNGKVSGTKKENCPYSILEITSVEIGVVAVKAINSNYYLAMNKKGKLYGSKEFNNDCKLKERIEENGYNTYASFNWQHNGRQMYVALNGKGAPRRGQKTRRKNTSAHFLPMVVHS

[6] = tested on: glycogen synthase kinase-3 (GSK3A per assay name; protocol says GSK3B); experiment: GSK3 binders on small-molecule microarrays, primary screen, biochemical, small-molecule microarray, 635 nm fluorescence, GSK3A (AID 1103); conditions: small-molecule microarray binding, fluorescence 635 nm; higher = more signal; note: the record names both GSK3A and GSK3B
[7] = molecular target: Epidermal growth factor receptor (Homo sapiens) (UniProt P00533); experiment: EGFR binders on small-molecule microarrays, primary screen, biochemical, small-molecule microarray, 635 nm fluorescence (AID 1104); conditions: EGFR binding, higher = more signal;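 note: score merges 667 nm emission intensity with spot signal to noise over triplicate slides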
Sequence of Epidermal growth factor receptor (Homo sapiens) (P00533 whole entry, looked up): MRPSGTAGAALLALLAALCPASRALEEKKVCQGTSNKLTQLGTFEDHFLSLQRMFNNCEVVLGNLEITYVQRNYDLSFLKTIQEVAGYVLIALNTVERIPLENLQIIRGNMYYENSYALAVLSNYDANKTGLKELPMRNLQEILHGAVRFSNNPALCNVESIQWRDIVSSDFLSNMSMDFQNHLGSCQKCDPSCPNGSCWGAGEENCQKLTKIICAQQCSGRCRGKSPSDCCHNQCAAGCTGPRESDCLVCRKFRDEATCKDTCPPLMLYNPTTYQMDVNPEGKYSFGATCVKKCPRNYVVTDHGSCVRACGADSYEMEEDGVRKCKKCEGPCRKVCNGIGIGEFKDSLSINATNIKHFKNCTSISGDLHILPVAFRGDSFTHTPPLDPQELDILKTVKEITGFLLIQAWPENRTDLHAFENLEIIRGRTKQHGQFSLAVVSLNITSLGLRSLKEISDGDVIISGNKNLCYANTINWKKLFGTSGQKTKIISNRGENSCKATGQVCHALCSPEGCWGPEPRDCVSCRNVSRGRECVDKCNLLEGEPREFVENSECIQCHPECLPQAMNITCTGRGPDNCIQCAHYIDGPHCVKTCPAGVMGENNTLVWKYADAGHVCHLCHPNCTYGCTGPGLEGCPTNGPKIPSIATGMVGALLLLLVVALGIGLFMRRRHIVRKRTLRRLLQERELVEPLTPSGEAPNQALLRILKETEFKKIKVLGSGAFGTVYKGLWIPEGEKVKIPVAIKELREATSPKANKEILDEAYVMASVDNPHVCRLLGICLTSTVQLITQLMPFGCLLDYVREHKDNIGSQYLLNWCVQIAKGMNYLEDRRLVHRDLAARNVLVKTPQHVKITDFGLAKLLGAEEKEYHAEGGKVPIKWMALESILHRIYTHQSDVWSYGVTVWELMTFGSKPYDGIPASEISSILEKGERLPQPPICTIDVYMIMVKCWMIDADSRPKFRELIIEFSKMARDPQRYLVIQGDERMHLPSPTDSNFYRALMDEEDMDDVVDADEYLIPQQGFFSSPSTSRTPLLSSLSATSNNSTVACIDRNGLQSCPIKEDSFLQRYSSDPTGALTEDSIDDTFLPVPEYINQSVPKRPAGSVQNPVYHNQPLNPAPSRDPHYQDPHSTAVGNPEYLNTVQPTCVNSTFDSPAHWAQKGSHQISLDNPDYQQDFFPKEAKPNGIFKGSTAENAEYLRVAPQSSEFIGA

[8] = molecular target: Follistatin-related protein 3 (Homo sapiens) (UniProt O95633); experiment: FSTL3 binders on small-molecule microarrays, primary screen, biochemical, small-molecule microarray, 635 nm fluorescence (AID 1105); conditions: FSTL3 binding, higher = more signal;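 note: score merges emission near 667 nm and signal to noise per printed spot across three slides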
Sequence of Follistatin-related protein 3 (Homo sapiens) (O95633 whole entry, looked up): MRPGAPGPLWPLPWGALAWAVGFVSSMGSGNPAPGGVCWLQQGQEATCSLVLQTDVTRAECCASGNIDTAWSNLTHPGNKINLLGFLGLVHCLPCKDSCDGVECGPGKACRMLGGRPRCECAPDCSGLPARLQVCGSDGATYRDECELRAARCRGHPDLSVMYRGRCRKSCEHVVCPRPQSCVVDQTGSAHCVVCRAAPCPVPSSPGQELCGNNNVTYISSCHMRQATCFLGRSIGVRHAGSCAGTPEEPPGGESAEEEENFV

[9] = molecular target: Dickkopf-related protein 1 (Homo sapiens) (UniProt O94907); experiment: DKK1 binders on small-molecule microarrays, primary screen, biochemical, small-molecule microarray, 635 nm fluorescence scan (AID 1106); conditions: DKK1 binding, higher = more signal;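 note: score merges emission near 667 nm with signal to noise over three replicate slides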
Sequence of Dickkopf-related protein 1 (Homo sapiens) (O94907 whole entry, looked up): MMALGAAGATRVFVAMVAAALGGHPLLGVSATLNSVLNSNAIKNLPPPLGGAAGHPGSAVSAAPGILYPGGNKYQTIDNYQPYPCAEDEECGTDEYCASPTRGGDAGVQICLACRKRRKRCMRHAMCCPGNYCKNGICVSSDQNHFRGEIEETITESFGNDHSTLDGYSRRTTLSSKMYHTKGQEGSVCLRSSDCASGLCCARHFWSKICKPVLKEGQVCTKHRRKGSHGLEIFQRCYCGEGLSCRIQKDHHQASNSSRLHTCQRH

[10] = tested on: Inhibin beta A chain (activin A); experiment: INHBA (activin A) binders on microarrays, primary screen, biochemical, small-molecule microarray, 635 nm fluorescence scan (AID 1107); conditions: small-molecule microarray binding, higher = more signal;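 note: mouse activin A protein probed at 4.33 µg/mL on printed slides; score merges bound-protein fluorescence near 667 nm with spot signal-to-noise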

Row | Compound | composite z-score [1] | composite z-score [2] | composite z-score [3] | z-score [4] | composite z-score [5] | composite z-score [6] | composite z-score [7] | composite z-score [8] | composite z-score [9] | composite z-score [10]
1 | CCOC(=O)[C@H](CC(C)C)NC(=O)CCC1CC(OC(=O)NCc2ccc3c(c2)OCO3)CC2(CCCC(COC(=O)NCCOC)O2)O1 (stereo not given in full) | 0.622 | -0.27 | -0.261 | -0.191 (inactive) | 0.495 | 0.627 | 0.184 | 0.864 | 0.336 | 0.637
2 | C=CC[C@@H]1C=C[C@H](Oc2ccc(C)cc2)[C@@H](COC(=O)NCc2cccc3ccccc23)O1 | 0.45 | -0.129 | 0.0944 | -0.566 (inactive) | 0.575 | -0.224 | -0.156 | 0.201 | 0.142 | 1.03
3 | CCc1cc2c(nc1CC)CCN(CCC(C)=NOCC[C@@H]1C=C[C@H](OC(C)=O)[C@@H](COC(C)=O)O1)C2 | 1.05 | 0.0092 | 0.343 | 0.192 (inactive) | -0.0488 | 0.459 | 0.789 | 0.332 | 0.301 | 1.29
4 | Cc1cc(C)c(-c2cc([C@H](C)ON=C[C@@H](C)[C@H](OCc3ccccc3)C(C)C)on2)c(C)c1 | -0.761 | -0.143 | -0.0987 | -0.34 (inactive) | 0.149 | -1.17 | -0.101 | -0.0283 | -0.034 | 0.874
5 | O=C1C2=CC[C@H]3C(=O)N(C[C@@H]4CCCO4)C(=O)[C@H]3[C@H]2[C@H](O)[C@@H]2O[C@H]12 | 1.22 | -0.28 | -0.594 | -1.47 (inactive) | 0.364 | 0.443 | 0.259 | -0.191 | -0.0034 | -0.277
6 | CC(C)[C@@H](OCc1ccccc1)[C@H](C)C=NO[C@H](C)c1cn([C@@H]2COC[C@H]2O)nn1 | 0.385 | -0.492 | -0.511 | 0.0201 (inactive) | 0.457 | 1.08 | 0.556 | 0.448 | 0.0939 | -1.31
7 | CCN1C(=O)[C@H]2[C@H]3[C@H](O)[C@H](O)CC(=NO[C@@H]4O[C@H](COC(C)=O)[C@@H](OC(C)=O)[C@H](OC(C)=O)[C@H]4OC(C)=O)[C@@H]3CC[C@H]2C1=O | 0.579 | 0.0594 | -0.601 | 0.5 (inactive) | 0.868 | 0.612 | 0.591 | 1.11 | 0.735 | -0.371
8 | Cc1cc2c(nc1C)CCCCN2CC(O)CN1CCCc2nc(-c3ccc(Br)cc3)ccc21 (stereo not given) | 0.704 | -0.0514 | -0.332 | 0.0168 (inactive) | 0.874 | 0.62 | 0.597 | 1.21 | 0.446 | 0.481
9 | Cc1ccc2[nH]c3nc(CCCn4ccnc4-c4ccccc4)nnc3c2c1 | 0.663 | -0.28 | -0.0165 | -0.128 (inactive) | 0.632 | 1.22 | 0.32 | 1.31 | 0.869 | -0.739
10 | CCOC(=O)CCN1C(=O)[C@H]2[C@H]3[C@H](O)[C@H](O)CC(=NO[C@@H]4O[C@H](CO)[C@@H](O)[C@H](O)[C@H]4O)[C@@H]3CC[C@H]2C1=O | 0.839 | -0.188 | -0.573 | -0.104 (inactive) | 1.04 | 1.26 | 1.05 | 1.37 | 1.27 | 0.898
11 | COc1ccc(O[C@H]2C=C[C@@H](c3ccccc3)O[C@@H]2COC(=O)NCc2cccc3ccccc23)cc1 | -0.101 | 0.0187 | 0.173 | -0.134 (inactive) | 0.0748 | -0.131 | -0.168 | 0.1 | 0.269 | 0.763
12 | CC(C)(C)N1C(=O)[C@H]2[C@H]3[C@H](O)[C@H](O)CC(=NNC(=O)OCc4ccccc4)[C@H]3CC[C@H]2C1=O | -0.195 | 0.0773 | -0.525 | -0.422 (inactive) | 0.72 | 0.792 | 0.208 | 0.889 | 0.608 | -1.06
13 | CON=C(C)CCN1CCc2nc(-c3ccccc3)c(-c3ccccc3)cc2C1 | 0.689 | -0.104 | 0.173 | -0.316 (inactive) | -0.0075 | -0.478 | 0.629 | 0.272 | 0.468 | 1.25
14 | COC(=O)[C@H](C)NC(=O)CCC1CC(OC(=O)NCc2cccc3ccccc23)CC2(CCCC(COC(=O)NCc3ccccc3)O2)O1 (stereo not given in full) | 0.537 | -0.132 | -0.459 | -0.829 (inactive) | 0.625 | 1.04 | 0.445 | 0.918 | 0.667 | -0.0949
15 | COc1ccc(COC(=O)NN=C2C[C@@H](O)[C@@H](O)[C@@H]3[C@@H]4C(=O)N(c5cccc(Oc6ccccc6)c5)C(=O)[C@@H]4CC[C@H]23)cc1 | 0.328 | 0.543 | 1.2 | -1.27 (inactive) | -0.0908 | -0.944 | -0.479 | -0.226 | -0.767 | 0.212
16 | CC(CCC(=O)OC[C@H]1O[C@H](C#Cc2ccccc2)C=C[C@@H]1Oc1ccc(C)cc1)=NOC[C@@H](C)[C@H](OCc1ccccc1)C(C)C | -1.11 | -0.247 | -0.506 | 0.371 (inactive) | -0.434 | -1.3 | -1.05 | -1.09 | -0.613 | 0.211
17 | C[C@H]1CC[C@@H](C(=O)O)N[C@@H]1c1cccc(N2CCCC2=O)c1 | 0.0371 | -0.154 | -0.496 | -0.00389 (inactive) | 0.184 | 0.631 | 0.376 | 0.285 | 0.153 | 0.292
18 | CC(CCN1CCCCc2nc(C)c(C)cc21)=NO[C@H](C)c1cn([C@@H]2COC[C@H]2O)nn1 | 0.742 | -0.404 | -0.961 | 1.09 (inactive) | 1.23 | 1.16 | 1.61 | 1.43 | 2.15 | 1.21
19 | COC(=O)[C@@H]1CC[C@H](C)[C@@H](c2ccc(Br)cc2)N1 | -0.725 | 0.297 | 0.321 | -0.181 (inactive) | -0.0529 | -0.879 | 0.377 | -0.391 | 0.187 | 0.894
20 | C=CC[C@@H]1C=CC(ON=C(C)C)[C@@H](CO)O1 (stereo not given in full) | 0.24 | -0.011 | -0.127 | 0.304 (inactive) | -0.766 | -0.689 | 0.0691 | -0.899 | -0.307 | 1.14
21 | CSCC[C@@H]1NC(=O)CC=C[C@@H](C)COC(=O)[C@H](C)COC1=O | 0.926 | -0.641 | -2.03 | -0.841 (inactive) | 1.49 | 0.781 | 1.67 | 1.23 | 2.31 | -2.83
22 | CCN1C(=O)[C@H]2[C@H]3[C@H](O)[C@H](O)CC(=NNC(=O)OCc4ccccc4)[C@@H]3CC[C@H]2C1=O | -0.16 | 0.118 | 0.78 | -0.176 (inactive) | -0.163 | -0.612 | -0.241 | -0.0709 | 0.131 | -0.291
23 | CCOC(=O)[C@H](CC(C)C)NC(=O)CCC1CC(OC(=O)NCCc2ccc(F)cc2)CC2(CCCC(COC(=O)NCc3cccc4ccccc34)O2)O1 (stereo not given in full) | 0.66 | -0.0464 | -0.224 | -1.61 (inactive) | 0.176 | 0.121 | 0.55 | 0.135 | 0.678 | -0.583
24 | CCOC(=O)CCN1C(=O)[C@H]2[C@@H]3C(=CC[C@H]2C1=O)C(=O)[C@H]1O[C@H]1[C@H]3O | 1.1 | -0.33 | -0.291 | 6.66 (inactive) | -0.632 | -0.837 | -0.0633 | -1.16 | -0.324 | -0.483
25 | Cc1ccc(C(C)C)n1C(=O)OC(C)(C)C | -0.0286 | -0.271 | -0.611 | -1.45 (inactive) | 0.789 | 0.61 | 0.55 | 0.807 | 0.768 | -0.124
